D2 ag-1: agonists of human D2 dopamine receptor; HEK293 T-REx D2 cells, calcium flux agonist mode; 340,000 compounds, 0.53% hits; AID 485358; activation, % at 2 µM; P14416;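 active means activation over 3 SD above normal in the single-dose calcium agonist read, cut at about 30% in these data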; further: 0% is about no effect
Target sequence (P14416 whole entry, looked up): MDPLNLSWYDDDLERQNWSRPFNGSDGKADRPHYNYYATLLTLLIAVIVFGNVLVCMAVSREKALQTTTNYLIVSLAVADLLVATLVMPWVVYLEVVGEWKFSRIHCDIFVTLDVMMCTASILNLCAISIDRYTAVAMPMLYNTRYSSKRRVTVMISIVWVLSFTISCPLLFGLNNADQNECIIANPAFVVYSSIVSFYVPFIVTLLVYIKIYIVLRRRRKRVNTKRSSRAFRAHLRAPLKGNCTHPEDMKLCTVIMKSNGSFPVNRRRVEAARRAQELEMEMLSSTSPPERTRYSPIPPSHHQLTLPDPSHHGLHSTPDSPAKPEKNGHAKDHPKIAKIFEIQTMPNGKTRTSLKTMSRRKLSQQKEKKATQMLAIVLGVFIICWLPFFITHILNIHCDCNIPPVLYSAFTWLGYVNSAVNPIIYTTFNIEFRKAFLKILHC
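In this primary screen, compounds producing a positive calcium signal within 180 s of addition to tetracycline-induced, force-coupled HEK293 Trex D2 cells are flagged; cells are dye-loaded with a no-wash calcium kit beforehand.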
D2 ag-2: human D2 receptor agonism in beta-arrestin assay; P14416; DiscoveRx PathHunter D2 beta-arrestin, luminescence, 90 min; 100% = 57 uM dopamine signal; activation, % (concentration not given with the values); 360,000 compounds, 0.084% hits; in the data active means activation above about 40%; inconclusive means between about 15% and that limit
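Agonist mode: compounds alone added to overnight-plated D2 PathHunter cells for 90 min at 37 C, with 57 uM final dopamine (EC100) defining full response. Beta-arrestin recruitment detected by chemiluminescent reagent, read after 1 h at ambient temperature.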
D2 PAM-1: positive allosteric modulators of human D2 dopamine receptor; P14416; HEK293 T-REx D2, calcium flux, EC20 dopamine potentiation; potentiation, % at 10 µM; 340,000 compounds, 0.34% hits;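 active means potentiation over 3 SD above the plate norm, cut at about 30% in these data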; further: 0% is about no effect
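Potentiation of an EC20 dopamine calcium response measured kinetically over 180 s, after a preceding 180 s compound-only read flagging agonists. Cells: inducible Hek293 Trex D2 line, 4000/well, cultured overnight at 30 C before dye loading.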
D2 antag: antagonists of human D2 dopamine receptor. P14416. HEK293 TREx D2 cells, calcium flux, dopamine EC80. inhibition, % at 10 µM. 340,000 compounds, 2% hits. AID 485344; in the data active means inhibition above about 30%; inactive means below that, where a call was filed; further: 0% is about no effect
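Inhibition of EC80 dopamine-driven calcium flux, recorded kinetically, defines activity here; cells are a tetracycline-induced HEK293 T-REx line expressing force-coupled D2.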
D2 PAM-2: human D2 receptor positive allosteric modulation | P14416 | DiscoveRx D2 beta-arrestin cells, luminescence, 90 min; 100% = 57 uM dopamine signal | potentiation, % (no concentration beside the values) | 360,000 compounds, 0.23% hits; in the data active means potentiation above about 50%; inconclusive means mostly about 30% to 49%
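PathHunter D2 cells, attached overnight at 37 deg C, received compound in DMSO plus dopamine at EC20 (50 nM final) for 90 min at 37 deg C. Beta-arrestin recruitment was read as luminescence after 1 h with detection reagent at ambient temperature.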
D3 ag: D3 receptor agonism confirmed, beta-arrestin readout | shares compounds with D2 ag-1 | DiscoveRx D3 beta-arrestin cells, luminescence, 90 min | Potency, µM (series often up to 76.9 µM), inactives show at the top dose activation, actives largely listed as activators | 2,300 compounds, 4% hits;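 further: potency means the concentration at half of the fitted maximal effect; 100% = dopamine control response; nearly all actives have a fitted effect of over 70% in size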
D2 ag-3: D2 receptor agonism, beta-arrestin counterscreen. shares compounds with D2 ag-1. DiscoveRx PathHunter D2 beta-arrestin, luminescence, 90 min; response scale: percent relative to full dopamine signal. Potency, µM (series often up to 76.9 µM), without a hit: at the top dose activation, most hits filed as activators. 2,300 compounds, 5.9% hits; further: potency means the concentration at half of the fitted maximal effect; % of control where 0% means no effect; nearly all actives have a fitted effect of over 70% in size
Numbers without * were called inactive; ? = inconclusive; · = no result given. This is a sample that favours compounds with a hit; in the whole collection about 2.4% have one here. Unless noted, the call rests on the fitted dose curve; in most records, active means well fitted activation curve with a large enough effect; inconclusive means small, poorly fitted or top-dose-only effect; inactive means flat fitted curve, though single readings scatter.

SMILES	D2 ag-1	D2 ag-2	D2 PAM-1	D2 antag	D2 PAM-2	D3 ag	D2 ag-3
COc1cccc(N2CC(NC(=O)COc3ccc4ccccc4c3)CC2=O)c1 (stereo unspecified)	-0.8	·	7.5	·	·	·	·
COc1cc(C2N(Cc3ccccc3)CCN2Cc2ccccc2)ccc1OC(C)=O	9.5	-3.6	-14.2	26.8	-2.4	-5.2%	-5.3%
CCOc1ccccc1NC(=O)c1c(NC(=O)Cc2ccc(OC)cc2)sc2c1CCC2	0.6	·	2.7	·	·	·	·
COc1ccc(OC)c(NS(=O)(=O)c2ccc(Br)s2)c1	-1.4	·	-8.9	-2.7	·	·	·
CCc1ccc(CNC(=O)CCn2c(=O)c3cccn3c3ccc(F)cc32)cc1	-0.4	·	0.0	·	·	·	·
N#Cc1ccc(NC(=O)CN2CCN(c3ccccn3)CC2)cc1	77.2*	48.2*	-29.7	68.4*	21.4	?	39.8µM*
CCOc1ccc(C=NCC(O)c2ccccc2)cc1 (stereo unspecified)	20.8	3.0	-2.3	12.9	-7.3	-3.8%	1.3%
COc1ccc(C(=O)NCC(c2ccco2)S(=O)(=O)c2cccs2)cc1 (stereo unspecified)	1.2	·	-8.6	·	·	·	·
Brc1ccc(CN2CCN(c3ccccc3)CC2)o1	72.0*	8.5	-18.7	50.5*	-12.8	6.6%	22.9%
CCOC(=O)c1c(S(=O)(=O)N2CCC(C(=O)NCc3cccc(OC)c3)CC2)c(C)n(C)c1C	0.0	·	·	·	·	·	·
COc1ccc(Cl)cc1NC(=O)CSc1nc(N2CCOCC2)nc(N2CCOCC2)n1	-0.2	1.3	5.7	17.0	-4.6	·	·
COc1ccccc1N1CCN(C(=S)Nc2ccc(F)cc2)CC1	1.1	3.0	-3.3	-10.5	-15.4	·	·
CC(C)Oc1ccc(CNC(=O)C2CCN(C(=O)N3CCOc4ccc(Cl)cc43)CC2)cc1	-0.2	·	6.6	·	·	·	·
CCc1ccccc1NC(=O)c1noc2c1CC(C(C)(C)C)CC2 (stereo unspecified)	0.3	·	-1.3	·	·	·	·
O=[N+]([O-])c1ccc(C(O)CN2CCN(c3ccccc3)CC2)cc1 (stereo unspecified)	59.7*	?	-19.9	46.4*	-3.9	?	?
Cc1ccccc1NC(=O)CN1CCN(C(=O)c2ccco2)CC1	43.8*	10.6	-10.6	-14.9	3.8	-6.5%	22.4%
COc1ccc(CNC(=O)Cn2c(SCC(=O)Nc3ccc(C)c(C)c3)nc3ccccc32)cc1	·	·	-2.0	·	·	·	·
CC1(C)Oc2ccc3ccc(=O)oc3c2C(N2CCCCC2)C1O (stereo unspecified)	-0.6	-3.0	-6.6	-10.3	-1.6	·	·
COCCn1c(SCC(=O)Nc2sc(C)c(C)c2C#N)nnc1-c1ccc(OC)cc1	-1.8	1.2	-23.1	4.4	-4.4	·	·
Cc1cc(-c2ccc(C)c(S(=O)(=O)NCCCN3CCN(c4ccccc4F)CC3)c2)on1	70.5*	11.3	-23.7	76.0*	-8.1	?	?
CCOc1cc(C(=O)NCCc2csc(-c3ccc(C)cc3)n2)cc(OCC)c1OCC	·	·	-5.2	·	·	·	·
CC1COc2ccccc2N1C(=O)c1ccccc1Cl (stereo unspecified)	40.7*	?	-5.0	23.3	0.9	-5.4%	15.9%
CCOC(=O)N1CCN(Cc2ccc3ccccc3c2)CC1	34.1*	2.2	-5.8	21.3	-32.2	-3.3%	26.2%
CCCN(CCC)C(=O)Cn1c(=O)n(-c2ccc(CC)cc2)c(=O)c2ccc(C(=O)NCCc3ccccc3)cc21	-0.3	·	19.7	·	·	·	·
O=S(=O)(NCC(c1cccnc1)N1CCN(Cc2ccccc2)CC1)c1cc(F)ccc1F (stereo unspecified)	69.8*	10.6	-14.7	43.2*	-5.2	3.7%	17.3%
SMILES	D2 ag-1	D2 ag-2	D2 PAM-1	D2 antag	D2 PAM-2	D3 ag	D2 ag-3
CCCN(CCC)CCNC(=O)c1cc2c(-c3ccc(Cl)cc3)nn(C)c2s1	45.0*	?	-16.4	37.0*	-3.2	12.3%	?
CCN(CC(=O)Nc1ccc(NC(C)=O)cc1)C(=O)c1ccccc1SCC(=O)N1CCCC1	·	2.4	·	·	3.6	-4.4%	-2.9%
N#CC[C@H](Cc1ccccc1)N1CCN(CCc2ccccc2)CCC1=O	49.6*	-2.0	-16.8	33.6*	-19.8	14.6%	0.5%
COc1cc(CN(C(=O)COc2ccccc2)c2ccccn2)cc(OC)c1OC	1.3	·	14.4	·	·	·	·
Cc1ccccc1OCCCCn1nnc2sc3c(c2c1=O)CCC(C)C3 (stereo unspecified)	0.2	·	-4.8	·	·	·	·
OCCC1CN(C2CCN(c3ccccc3F)CC2)CCN1Cc1ccccc1 (stereo unspecified)	1.7	-3.6	-23.1	-1.4	-15.9	-29.9%	-4.7%
COc1ccc(-n2c(=O)c3c(c4cc(OC)ccc4n3C)n(Cc3cc(C)ccc3C)c2=O)cc1	0.8	·	4.4	·	·	·	·
CCN(C1CCCCC1)S(=O)(=O)c1ccc(S(=O)(=O)NCc2ccncc2)cc1	·	6.9	·	·	-3.3	·	·
COc1ccc(-c2[nH]ncc2CN2CCN(c3ccccn3)CC2)c(OC)c1	69.2*	9.9	-22.2	57.4*	5.3	-19.4%	9.1%
CCc1cccc(C)c1NC(=O)c1cc(S(=O)(=O)N2CCN(c3ccccc3)CC2)ccc1F	0.5	·	-17.4	·	·	·	·
O=C(CSc1ccc2nnc(-c3ccncc3)n2n1)NCC1CCCO1 (stereo unspecified)	0.4	-4.8	11.5	12.9	-5.7	-11.1%	-0.6%
CC1=C(C(N)=O)C(c2ccc(C)cc2)n2nc(SCc3ccccc3)nc2N1 (stereo unspecified)	-2.3	·	20.6	·	·	·	·
N#CCCN(C1CCCCC1)S(=O)(=O)c1cccc2nsnc12	-3.8	-0.3	0.2	-1.2	0.4	·	·
[O-]/[N+](=C/c1ccccc1)c1ccccc1	0.0	-2.6	-12.7	-7.8	-8.5	2.0%	-3.0%
C/C(=N\NC(=S)Nc1cccc(C)c1)c1ccco1	70.0*	5.5	-6.8	67.2*	-10.1	-1.5%	-4.9%
Cn1cc(Cl)c(C(=O)NNC(=S)NCc2ccco2)n1	1.6	2.8	-3.5	-23.4	-9.2	·	·
CCN(C(=O)Cn1nc(Cc2cccnc2)c2ccccc2c1=O)c1cc(C)ccc1C	0.1	·	5.3	·	·	·	·
CCOC(=O)N1CCC(N2CCCC(C(=O)c3ccccc3OC)C2)CC1 (stereo unspecified)	73.7*	?	-14.8	70.3*	10.1	-2.4%	?
COc1ccccc1N1CCN(C(CNS(=O)(=O)c2ccccc2)c2ccccc2)CC1 (stereo unspecified)	7.3	-0.6	-15.1	19.8	-32.5	-7.2%	-1.4%
Cc1ccc(NC(=O)N2CCc3cc(S(=O)(=O)N4CCC(C)CC4)ccc32)cc1	-1.2	·	7.7	·	·	·	·
O=C(NCC(c1ccco1)N1CCN(c2ccccc2F)CC1)C(=O)NC1CC1 (stereo unspecified)	23.2	1.6	-0.8	32.7*	29.0	?	?
